Shown are actives, neighbours in structure and some others; about 14% of the full set was active somewhere.
A350 fluor = qHTS Assay for Spectroscopic Profiling in A350 Spectral Region | Compound autofluorescence, 340/450 nm, Alexa 350 dye-equivalents; hits give high values | max dye-equivalent concentration, M | 59,000 tested, 11% active | AID 590, 2007; in the data active means max dye-equivalent concentration above about 10 nM; inconclusive means mostly about 1.1 nM to 9.6 nM
CRE Fsk mod = Cell signaling CRE-BLA (Fsk stim); CHO CRE-bla reporter (cAMP response element driving beta-lactamase), forskolin EC10, beta-lactamase ratio; Potency, µM (top dose mostly 38.2 µM), for inactives: at the highest dose activity change, negative = inhibition, usual class: activators; 71,000 tested, 2.5% active; active means well fitted activation curve with a large enough effect in the signal ratio, with a control signal flat, not every such curve was filed as active; inconclusive means small, poorly fitted or top-dose-only effect, or effect the other way, or a change in a side signal; the % refers to the signal ratio; further: potency means the concentration at half of the fitted maximal effect; % of control where 0% means no effect
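CRE-bla CHO reporter cells treated with compound titration plus EC10 NKH 477 (water-soluble forskolin), incubated 3 h at 37 °C; CCF4 loading 2 h at room temperature, 460/530 nm emission ratio read, AC50 values derived for positive or negative modulators.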
HSD17B inh = qHTS Assay for Inhibitors of HSD17B4, hydroxysteroid (17-beta) dehydrogenase 4; 3-hydroxyacyl-CoA dehydrogenase type-2 (Homo sapiens), Q99714; recombinant HSD17B10, NADH fluorescence kinetic; Potency, µM (highest dose often 57.1 µM), inactives show at the top dose activity change, negative = inhibition, actives largely listed as inhibitors; 75,000 tested, 7.6% active; AID 893, 2007;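 further: the protocol describes HADH2 (HSD17B10) and not the HSD17B4 of the title; potency means the concentration at half of the fitted maximal effect; on the % scale 0 is the no-effect control and ±100 the full control effect; nearly all actives have a fitted effect of over 70% in size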
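Activity followed as NADH fluorescence increase (ex 360, em 450 nm) every 30 seconds for 4 min, using final 90 uM beta-hydroxybutyryl CoA and 1 mM NAD+. Recombinant His-tagged enzyme, 20 nM, pH 9.0 Tris buffer, 15 min compound preincubation.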
HADH2 inhib = qHTS Assay for Inhibitors of HADH2 (Hydroxyacyl-Coenzyme A Dehydrogenase, Type II). 3-hydroxyacyl-CoA dehydrogenase type-2 (Homo sapiens), Q99714. recombinant HADH2, NADH fluorescence, beta-hydroxybutyryl-CoA. Potency, µM (doses to about 57.1 µM), for the others: at the top dose activity change, negative = inhibition, usual class: inhibitors. 73,000 tested, 3.4% active; further: potency means the concentration at half of the fitted maximal effect; on the % scale 0 is the no-effect control and ±100 the full control effect; nearly all actives have a fitted effect of over 60% in size
Target sequence (Q99714 whole entry, looked up, one chain of several): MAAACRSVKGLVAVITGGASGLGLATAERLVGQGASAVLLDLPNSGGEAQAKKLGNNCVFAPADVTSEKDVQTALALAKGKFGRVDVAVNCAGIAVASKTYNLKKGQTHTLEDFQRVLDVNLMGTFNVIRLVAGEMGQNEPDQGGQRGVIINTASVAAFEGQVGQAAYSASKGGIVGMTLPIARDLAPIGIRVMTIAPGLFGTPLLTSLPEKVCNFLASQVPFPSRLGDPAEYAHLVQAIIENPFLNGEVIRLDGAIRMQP
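E. coli-expressed His-tagged HADH2 tested at 20 nM in alkaline Tris buffer (pH 9.0); oxidation of 90 uM beta-hydroxybutyryl-CoA with 1 mM NAD+ tracked fluorimetrically for 4 min.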
4MU fluor = qHTS Assay for Spectroscopic Profiling in 4-MU Spectral Region; compound autofluorescence, 340/450 nm, 4-MU equivalents; hits give high values; max dye-equivalent concentration, M; 59,000 tested, 11% active; in the data active means max dye-equivalent concentration above about 10 nM; inconclusive means mostly about 1.1 nM to 9.6 nM
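Compounds in 100 mM Tris, pH 8.0, incubated 15 min at room temperature, then fluorescence read at 340 nm excitation/450 nm emission. Signal converted to 4-MU dye-equivalent concentration using an on-plate six-point 4-MU standard curve.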
AID923 = qHTS Assay for Allosteric/Competitive Inhibitors of Caspase-1: Spectroscopic Profiling in AFC Spectral Region | 75,000 tested, 1.1% active | compound fluorescence, AFC spectral region (405/520 nm) | Potency, µM (highest dose often 57.5 µM), for inactives: top-dose fluorescence increase, hits mostly activators; further: potency means the concentration at half of the fitted maximal effect; 0% is about no effect
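Baseline compound fluorescence (AFC region, 405 nm ex/520 nm em) taken from the intercept of kinetic reads with 50 nM caspase-1 and 5 uM Ac-WEHD-AFC; normalized to an on-plate AFC standard curve; compounds titrated up to 57 uM.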
Active calls of the source: *; i = inactive; ? = inconclusive; nt = no result shown; [ ] = remark or other dose. Unless noted, the call rests on the fitted dose curve; in most records, active means well fitted curve in the direction sought with a large enough effect; inconclusive means small, poorly fitted or top-dose-only effect, or another doubt; inactive means no such curve, though single readings can be large; an effect the other way counts as inactive or inconclusive.

SMILES	A350 fluor	CRE Fsk mod	HSD17B inh	HADH2 inhib	4MU fluor	AID923
Cc1cc(C)c2c(SCc3ccc(Cl)cc3Cl)nc(N)nc2n1	8.3e-08M*	9%[7.6 µM]	2%[11.4 µM]	5%[11.4 µM]	8.4e-08M*	0%[11.5 µM]
CCOc1ccc(N(Cc2cc3cc(OC)ccc3[nH]c2=O)C(=O)C2CCCO2)cc1 (configuration not stated)	3.9e-07M*	15%	32µM*	-4%	3e-07M*	1%
COc1ccc2ccccc2c1C1CC(=O)N2CN(C3CCCCC3)CSC2=C1C#N (configuration not stated)	nt	?	16µM*	1.6µM*	nt	-2%
CCC(CC)C(=O)Nc1nnc(-c2cccs2)s1	2.2e-08M*	9%	3.2µM*	25µM*	2.3e-08M*	-1%
Nc1nc(O)c2ncn([C@H]3CC[C@@H](CO)O3)c2n1	nt	nt	-2%	nt	nt	0%
CCC[C@@H]1C[C@@]1(CCC)C(NP(=O)(c1ccccc1)c1ccccc1)c1ccc(Cl)cc1 (some centres not stated)	nt	-17%	?	-22%	nt	-2%
O=C(O)c1c(-c2ccccc2)c2oc3ccccc3c2[nH]c1=O	4.2e-07M*	-16%	32µM*	?	3.5e-07M*	5%
CC(=O)Nc1cccc2c1OCCO2	1.1e-07M*	-1%	-4%	4%	8.6e-08M*	6%
CCCC(C(=O)NC1CCCC1)N(CCCN1CCOCC1)C(=O)c1snc(C(N)=O)c1N (configuration not stated)	1.2e-07M*	-2%	32µM*	-16%	1.3e-07M*	3%
N#Cc1nc(-c2ccco2)oc1N1CCN(c2ccccc2)CC1	?	?	-21%	?	i	0%
CCc1c(C)nc2[nH]nc(-c3ccccc3C)n2c1=O	i	3%	32µM*	5%	i	0%
CC1=NN(c2ccccc2)C(=O)[C@@H]1N=Nc1ccc(S(N)(=O)=O)cc1	i	4%[7.6 µM]	5%[11.4 µM]	-2%[11.4 µM]	i	-1%[11.5 µM]
Cc1c(C)c2ccc(OCC(=O)N(C)C)c(C)c2oc1=O	1.8e-08M*	?	32µM*	25µM*	1.8e-08M*	-2%
O=c1c2c(nc3c(-c4cccc5ccccc45)c[nH]n13)CCC2	1.5e-08M*	-4%	32µM*	?	1.5e-08M*	-2%
COC(=O)c1[nH]c(C)c(/C(O)=C2\C(=O)C(=O)N(CCN(C)C)C2c2ccccc2OC)c1C (configuration not stated)	3.1e-08M*	-3%	-3%	-9%	1e-07M*	6%
CCOC(=O)c1c(C)n(C)c2ccc(OCC(O)CN3C(=O)c4ccccc4S3(=O)=O)cc12 (configuration not stated)	i	2µM*	8%	6%	i	-2%
CCC(=O)Oc1ccc2c(C)cc(=O)oc2c1C	nt	?	i	i	nt	9%
NCCC[C@@](N)(C(=O)O)C(F)F	i	-5%	3%	12%	i	-1%
c1ccc2c(c1)CCN(c1nc3cc4c(cc3s1)OCO4)C2	1.7e-08M*	10%	?	16µM*	1.5e-08M*	2%
FC(F)(F)c1nc2nncn2c2c1CCCCC2	1.6e-07M*	?	25µM*	-21%	1.1e-07M*	-2%
Cc1cc(C)n(-c2nc(-n3nc(C)cc3C)c3c4c(sc3n2)COC(C)(C)C4)n1	nt	nt	?	7%	nt	1%
COc1cc(-c2nnc3sc(-c4cccnc4)nn23)cc(OC)c1OC	1.1e-07M*	?	-7%	16µM*	1.1e-07M*	-1%
CC(C)CCN1CCc2nc(-c3ccccc3)c3c(c2C1)COC(C)C3 (configuration not stated)	nt	nt	2%[11.4 µM]	12%[11.4 µM]	nt	-1%[11.5 µM]
Cc1cccc(N2CCN(C(=O)c3cn(C)c(=O)c4c3c3ccccc3n4C)CC2)c1C	3.5e-08M*	?	?	?	3.6e-08M*	-1%
CCC(=O)N/C(N)=N/c1nc(C)c2cc(OC)ccc2n1	nt	8%	20µM*	17%	nt	4%
SMILES	A350 fluor	CRE Fsk mod	HSD17B inh	HADH2 inhib	4MU fluor	AID923
Cc1cc(N2CCCCC2)n2ncc(-c3ccc(Cl)cc3)c2n1	3.8e-07M*	?	3.2µM*	?	3.8e-07M*	1%
CCOc1ccc2c(c1)N(C(=O)CN1C(=O)CCC1=O)C(C)(C)C=C2C	i	?	6%	1%	i	0%
CCc1ccc(OCC(=O)N(C)C)c(Br)c1	i	4%	9%	-1%	i	-3%
CCOC(=O)c1cnc(N2CCOCC2)[nH]c1=O	i	-5%	2%	-6%	i	1%
CCN(CC)C(=O)CSC1=Nc2ccccc2C2=NC(Cc3c[nH]c4ccccc34)C(=O)N12 (configuration not stated)	i	?	-1%	-2%	i	1%
CC(C)c1nc(SCC(=O)Nc2ccc3c(c2)OCCO3)c2c(=O)n(C)c(=O)n(C)c2n1	nt	?	?	15%	nt	0%
COc1cccc(-c2cc(NCc3cccnc3)ncn2)c1	i	?	?	-6%	i	-1%
Cc1[nH]n2c(=O)cc(C(C)C)nc2c1-c1ccccc1	?	?	32µM*	?	?	0%
CCCCNc1nc(C)nc2c1nc(-c1ccccc1)n2CCN1CCCC1	nt	14%	20µM*	-24%	nt	1%
CCOc1ccc2[nH]c(=O)c(CN(CCO)C(c3nnnn3C3CCCCC3)C(C)C)cc2c1 (configuration not stated)	9.5e-08M*	13%	?	5%	6.1e-08M*	20%
COc1cc([C@@H](O)CO)ccc1OS(=O)(=O)O	i	-3%	7%	11%	i	-4%
COc1cc2c(cc1OC)CN(Cc1nc3ccsc3c(=O)[nH]1)CC2	4e-08M*	8%	-23%	-7%	3.2e-08M*	8%
Cc1cc(Cc2c(C)c(C)c(Cc3cc(C)cc(C(C)(C)C)c3O)c(C)c2C)c(O)c(C(C)(C)C)c1	i	-2%[7.6 µM]	1%[11.4 µM]	8%[11.4 µM]	i	1%[11.5 µM]
CCOC(=O)c1c(C)n(C)c2ccc(OCC(O)Cn3nc(C)cc3C)cc12 (configuration not stated)	i	13µM*	10%	11%	i	-1%
Cc1ccc(C)c2[nH]c(=O)c(CN(CCCN(C)C)C(=O)NCc3ccccc3)cc12	1.2e-08M*	?	?	3%	?	1%
CCOC(=O)c1[nH]c(C)c(/C(O)=C2\C(=O)C(=O)N(CCN(C)C)C2c2ccco2)c1C (configuration not stated)	1.1e-08M*	10%	1%	-9%	?	0%

Bioassay records deposited in PubChem BioAssay by National Center for Advancing Translational Sciences (NCATS).
